± gives the standard deviation of the averaged measurements. The full ranking holds about 33,000 sequences; the median of “E-score (rank enrichment, -0.5 to 0.5)” is about -0.0075, and the highest 2% start at about 0.23. Many of the other results were omitted from the sample, so the highest values are more common in it than they were.
What follows are sequences tested on WT Max(13-93) synthetic (M65Nle) (assay: PBM 8-mer E-score (E-score (rank enrichment, -0.5 to 0.5)); higher = stronger preferential binding).
Description: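 Protein binding microarray (universal PBM chip covering all 10-mers in fixed probe flanks) with chemically synthesized human Max(13-93) bHLH-LZ analogs (not full-length Max) bearing noncanonical residues (hArg, Tha, Aib, Nle at 65) and aromatic Cys staples. Read-out per 8-mer (and its reverse complement): E-score (rank-based enrichment, -0.5 to 0.5) and Z-score of median probe intensity.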

Sequence	PBM 8-mer E-score
ACTACAAC	0.253 ± 0.024
GTCGACAA	0.0204 ± 0.0078
CCACATGC	0.327 ± 0.06
GTCTAGGA	-0.0888 ± 0.0088
CCATGATA	0.0793 ± 0.032
AGTCGTTC	-0.143 ± 0.11
AGACTGGC	-0.174 ± 0.07
CTATAACA	0.129 ± 0.045
GTGAGTCA	-0.117 ± 0.064
GCCTTGCC	-0.201 ± 0.024
AGCGCCTC	-0.185 ± 0.038
CCTAAGCG	-0.0916 ± 0.0045
ACACATGT	0.359 ± 0.025
GATCCACC	-0.171 ± 0.058
TATCATGA	0.272 ± 0.0036
GTTACATA	0.113 ± 0.0025
GCAATCAC	0.0355 ± 0.036
CCATGACC	-0.0452 ± 0.14
CAATTATA	0.137 ± 0.059
GATGCATA	0.0327 ± 0.027
CCCACATC	-0.1 ± 0.063
ACCTGGGC	-0.318 ± 0.086
ATGTGCAG	0.0828 ± 0.0059
CCGATTAG	0.0704 ± 0.0021
AATGCAAG	0.117 ± 0.074

Sequence	PBM 8-mer E-score
AAACCCTA	0.253 ± 0.042
GAGAAAAC	-0.0792 ± 0.0078
GAAGTAAC	0.0916 ± 0.087
AGTATCTA	0.253 ± 0.022
GCAAGCAA	-0.0138 ± 0.026
AGGCGAAG	-0.078 ± 0.072
ACGAACCG	-0.0438 ± 0.041
TCCATTAA	0.0431 ± 0.0063
AAATGACG	0.0648 ± 0.073
CTAAGGAG	-0.143 ± 0.011
AAACACAC	0.132 ± 0.011
AAGTATAA	0.225 ± 0.069
ACGCCAGT	-0.159 ± 0.098
GACGAATA	0.17 ± 0.011
AATCACCT	0.115 ± 0.11
TGCACACA	0.0593 ± 0.099
AATGCGCC	-0.0607 ± 0.1
CAGCATGG	0.331 ± 0.028
CAAGAACA	0.0399 ± 0.038
ACAGCATG	0.305 ± 0.01
CAAACACG	0.285 ± 0.064
ATAATTTC	0.0565 ± 0.03
CAAAAGGC	-0.00832 ± 0.029
CTGCGAAC	-0.0246 ± 0.099
GATTAGAA	0.131 ± 0.017

Sequence	PBM 8-mer E-score
ATATTTAC	0.23 ± 0.07
ACCACATC	0.0678 ± 0.067
AAAATAGG	0.031 ± 0.16
CAATAATG	0.0933 ± 0.042
AAAAAGGC	0.109 ± 0.096
TTGATAAA	0.25 ± 0.021
TCGCATCA	0.046 ± 0.015
CCAGTGAA	-0.0413 ± 0.11
CGAACTTC	-0.102 ± 0.023
ACCACGGA	-0.207 ± 0.0078
ATACGCAA	0.241 ± 0.0012
AAATCGCT	-0.0979 ± 0.047
CAAGTAAC	0.0157 ± 0.17
AAATATAA	0.24 ± 0.048
ACATGTAT	0.341 ± 0.019
CTGGTGAA	-0.0735 ± 0.0064
CATAACTA	0.167 ± 0.0044
ACATTTCT	0.152 ± 0.0081
CACGTGTA	0.4825 ± 0.0012
AAGCGGCC	-0.276 ± 0.054
AAGCGTAG	-0.0452 ± 0.033
CGTGTTTA	0.274 ± 0.019
TGTTTTAA	0.115 ± 0.0028
TTACACAA	0.00996 ± 0.084
GATACAGC	0.0628 ± 0.015

Sequence	PBM 8-mer E-score
ACTGATGC	-0.0431 ± 0.041
CATGGGGG	0.0813 ± 0.1
AAAGCAAT	0.0889 ± 0.03
TAAACAGA	0.128 ± 0.15
AAGTTGGC	-0.119 ± 0.0037
CATTAATA	0.119 ± 0.11
AACGTGGA	0.153 ± 0.036
GTAAAATA	0.0829 ± 0.0054
ACATATAA	0.309 ± 0.078
CCGCCCCG	0.236 ± 0.075
AACGTAGT	-0.0406 ± 0.12
GAAGCTCA	-0.152 ± 0.13
GACGTGGC	-0.0348 ± 0.019
AGGCCTGG	-0.294 ± 0.061
CGATGCCC	-0.19 ± 0.045
CATGTTTA	0.302 ± 0.07
TATTGGCA	0.243 ± 0.034
CATGCTCC	0.18 ± 0.012
CGACGCAA	-0.157 ± 0.015
AAATCGAT	-0.116 ± 0.11
CTAAACCC	0.00702 ± 0.049
AATTAAGA	0.241 ± 0.057
TAATGTGA	0.233 ± 0.075
CACACGCA	0.174 ± 0.028
AAAGCGGT	0.0199 ± 0.011

Sequence	PBM 8-mer E-score
CAGAGAAC	-0.0299 ± 0.06
GAGATACA	0.0679 ± 0.025
GTAGTGAC	-0.0549 ± 0.095
GGCGGATA	-0.183 ± 0.13
TCGTGACA	0.0356 ± 0.012
ATTTAAAC	0.263 ± 0.046
CGGGTCAA	-0.125 ± 0.03
ATATTTAA	0.302 ± 0.021
GGTAAAAA	-0.00424 ± 0.074
CACTACAG	-0.123 ± 0.011
CCTGTTGC	0.0294 ± 0.077
CAATAACG	0.0031 ± 0.057
CGTCCCGA	-0.209 ± 0.12
GTATGACA	0.245 ± 0.062
ACAAATGG	0.196 ± 0.099
CCTCCCCC	-0.0244 ± 0.2
GCGATGTA	-0.0179 ± 0.03
TAGTCAAA	0.14 ± 0.09
ATCATCAA	-0.0899 ± 0.0026
ATCATTAA	0.238 ± 0.023
CCCGCCCA	0.183 ± 0.043
GCCAGATA	-0.00267 ± 0.056
ACGCACGC	0.205 ± 0.014
ACATGTTA	0.267 ± 0.008
GTTTGATA	0.157 ± 0.13

Sequence	PBM 8-mer E-score
ACAGTATG	0.135 ± 0.041
AAAATGAA	0.138 ± 0.00081
GACGTGAC	-0.0117 ± 0.088
AAAACGTC	0.0934 ± 0.022
ATAATTCG	0.147 ± 0.059
ACAAAATC	0.106 ± 0.0076
CCATGCGA	0.087 ± 0.11
ATATAAAG	0.138 ± 0.006
GAATACGC	0.0909 ± 0.01
GGACCTCC	-0.149 ± 0.028
CGTGTAAC	0.276 ± 0.013
GATGTGGC	-0.117 ± 0.057
AAACATAA	0.244 ± 0.059
AGCAGAAG	-0.0139 ± 0.09
ACAAACAC	0.268 ± 0.053
GATGTTGA	0.0902 ± 0.11
AAATCCAT	0.2404 ± 0.0018
ATATGATG	0.19 ± 0.03
ATGTAATG	0.16 ± 0.079
AACAACAA	0.222 ± 0.06
GGAGTGCC	-0.11 ± 0.012
ACATGGAG	0.198 ± 0.015
AGTTATTG	0.127 ± 0.066
GATGTTTA	0.0913 ± 0.016
AAAGTACG	0.0681 ± 0.065

Sequence	PBM 8-mer E-score
AATACAAG	0.148 ± 0.0056
CATGGAAG	0.251 ± 0.028
CGTATCTA	-0.0295 ± 0.068
CAGGGTCA	-0.0768 ± 0.019
GCATGATA	0.273 ± 0.01
CAGCGTAG	0.0168 ± 0.0028
GTATTAGA	0.223 ± 0.014
CTTCTCCC	0.0392 ± 0.039
CCGACCAG	-0.175 ± 0.0087
AAAGGTGA	0.0498 ± 0.1
CATTTATA	0.192 ± 0.047
CAGACACG	-0.0764 ± 0.14
ACAGGAGA	0.0713 ± 0.014
ATGCAACA	0.229 ± 0.099
ATCGCTCC	-0.0658 ± 0.15
CGTAGAAA	0.2 ± 0.024
GATAATCC	-0.0355 ± 0.034
CATGCTCA	0.281 ± 0.034
CATGCCGC	0.0835 ± 0.051
CTGACCAA	-0.00243 ± 0.0086
CATTCTAC	0.0976 ± 0.045
ACACCGCA	-0.148 ± 0.046

Reference: the supplement of paper PMC12636033
